Sampled rows, rich in hits. Any-hit rate of the full collection: about 1.6%.
GRK2 aptamer HTS: inhibitors of human GRK2 displacing RNA aptamer. bead flow cytometry, FAM-aptamer displacement from GRK2. inhibition of aptamer binding, % at 10 µM. 0.59% of 330,000 active;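 active = inhibition of aptamer binding above 40%, roughly 3 SD of noise, on plates passing a quality check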;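 note: median bead fluorescence of bound FAM aptamer so fluorescent compounds give negative values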
VLA-4 inh: inhibition in a human VLA-4 binding assay. inhibition, % (about 7 µM as worked out from the volumes in the protocol). AID 2557. 0.2% of 330,000 active. P13612. VLA-4 expressing cells, ligand binding flow cytometry; in the data active = inhibition above about 50%
DSG3 Ab inh: human desmoglein-3 autoantibody binding inhibition | AID 588358 | DSG3-coupled beads, scFv-anti-DSG3-GFP binding, flow cytometry; active compounds read low | 0.48% of 310,000 active | binding (percent of control), % at 10 µM | P32926;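 active = binding more than 3 SD below its plate's average and above zero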;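 note: hits lower antibody fragment binding to DSG3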
Target sequence (P32926 whole entry, looked up, the tested form may be a part): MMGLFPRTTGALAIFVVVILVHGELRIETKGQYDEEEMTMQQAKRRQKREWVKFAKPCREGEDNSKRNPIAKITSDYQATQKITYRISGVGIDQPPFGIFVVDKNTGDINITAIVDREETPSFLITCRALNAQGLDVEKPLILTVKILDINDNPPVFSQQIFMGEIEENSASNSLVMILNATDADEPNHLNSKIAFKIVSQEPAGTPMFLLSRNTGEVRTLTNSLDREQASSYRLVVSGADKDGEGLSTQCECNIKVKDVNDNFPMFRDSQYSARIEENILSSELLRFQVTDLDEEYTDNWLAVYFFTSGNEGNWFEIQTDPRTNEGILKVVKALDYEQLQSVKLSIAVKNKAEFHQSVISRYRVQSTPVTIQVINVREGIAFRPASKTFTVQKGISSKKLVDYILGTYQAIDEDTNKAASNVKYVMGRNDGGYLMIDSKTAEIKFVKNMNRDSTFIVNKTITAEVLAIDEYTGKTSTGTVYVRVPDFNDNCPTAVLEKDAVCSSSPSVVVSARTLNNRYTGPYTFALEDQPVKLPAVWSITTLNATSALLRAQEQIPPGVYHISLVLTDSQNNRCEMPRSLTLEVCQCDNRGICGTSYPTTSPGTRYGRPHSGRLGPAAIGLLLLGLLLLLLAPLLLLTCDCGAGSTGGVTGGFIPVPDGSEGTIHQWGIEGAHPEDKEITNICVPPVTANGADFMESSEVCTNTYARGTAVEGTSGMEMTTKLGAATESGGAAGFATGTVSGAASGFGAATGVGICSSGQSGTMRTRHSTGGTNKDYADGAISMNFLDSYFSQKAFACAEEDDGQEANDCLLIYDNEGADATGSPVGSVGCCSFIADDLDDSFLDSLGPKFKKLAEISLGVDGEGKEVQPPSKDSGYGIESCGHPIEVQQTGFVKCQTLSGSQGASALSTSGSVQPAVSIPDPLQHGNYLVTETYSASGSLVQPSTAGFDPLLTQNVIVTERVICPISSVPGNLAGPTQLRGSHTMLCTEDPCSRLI
PREPL inhibitor: human PREPL enzyme inhibition. recombinant PREPL, fluorescence polarization activity-based probe. AID 2751. inhibition, % at 5.96 µM. 0.68% of 320,000 active; in the data active = inhibition above about 43%;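 note: 0% = enzyme with DMSO and 100% = wells lacking enzyme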
GASC-1 inh: human JMJD2C demethylase inhibition | Q9H3R0 | GST-JMJD2C(1-420) H3K9me3 demethylation, DELFIA europium | inhibition, % at 2.35 µM | 0.069% of 330,000 active | AID 2099;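 active = more than half of a compound's replicate wells show inhibition beyond 50%, single wells judged on their own value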;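 note: signal counts dimethyl H3K9 product captured on neutravidin plate; 0% = median of DMSO wells and 100% = 0.3 times that DMSO median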
GRK2 inh confirm: human GRK2 inhibition confirmation, cherry pick 1 | 4% of 2,000 active | aptamer displacement, % at 10 µM | shares compounds with GRK2 aptamer HTS | bead-bound GRK2, FAM-aptamer displacement, flow cytometry;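 active = aptamer displacement above 40%, near three times the noise of non-fluorescent compounds, on plates passing quality checks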;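 note: negative values mostly reflect intrinsic compound fluorescence rather than true enhancement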
Aptamer quench 1: fluorescent aptamer quenching in GRK2 counter-screen dose response; shares compounds with GRK2 aptamer HTS; Fluorescent RNA aptamer beads, flow cytometry; active compounds read high; fluorescence change (kMESF span), kMESF (concentration not given with the values); 110 tested, under 10 active;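 active = compounds whose bead fluorescence drops by more than 37 kMESF across the dose range, marking them as dye quenchers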
Aptamer quench SP: aptamer fluorescence quenching in GRK2 counter-screen. Carboxyfluorescein RNA aptamer on beads, flow cytometry quenching; active compounds read low. fluorescence response (% of DMSO), % at 10 µM. shares compounds with GRK2 aptamer HTS. AID 504580. 2,000 tested, under 10 active;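 active = compounds that quench the bead-bound fluorescent RNA probe, cutting fluorescence to under half of the solvent control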;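 note: counterscreen run without GRK2 so only probe quenching by compound is measured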
GRK2 confirm 2: human GRK2 inhibition confirmation, cherry pick 2 | inhibition of aptamer binding, % at 10 µM | shares compounds with GRK2 aptamer HTS | 360 tested, under 10 active | bead-bound GRK2, FAM-aptamer displacement, flow cytometry | AID 504782;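 active = inhibition of aptamer binding above 40%, about triple the noise seen with nonglowing compounds, on plates passing quality control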;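 note: negative values mostly come from compounds that fluoresce themselves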
FAM quench CP2: aptamer fluorescence quenching in GRK2 counter-screen; 360 tested, under 10 active; carboxyfluorescein RNA aptamer beads, flow cytometry quenching; active compounds read low; fluorescence response vs DMSO, % at 10 µM; shares compounds with GRK2 aptamer HTS; AID 588494;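 active = response vs DMSO under 50%, meaning signal dropped by over half, treated as fluorescence quencher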;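 note: labelled aptamer on streptavidin beads without GRK2 as a quench counter-screen; 100% = bead fluorescence of DMSO wells and lower means quenching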
Active calls of the source: *; i = inactive; · = no result given.

SMILES	GRK2 aptamer HTS	VLA-4 inh	DSG3 Ab inh	PREPL inhibitor	GASC-1 inh	GRK2 inh confirm	Aptamer quench SP	others
CC1(C)CC(NC(=S)Nc2ccc(S(N)(=O)=O)cc2)CC(C)(C)N1	72*	24	100	-1	12	-3	104
CCCCCCCCc1nc(=S)[nH][nH]1	2	26	96	-18	-4	·	·
Fc1ccc2cc(-c3ccccc3F)ncc2c1	100*	16	102	-14	-4	·	·	GRK2 confirm 2=-33;FAM quench CP2=103
CCC(=O)OC1(C)C(=O)C=C2C=C(c3ccsc3)OC=C2C1=O (stereo not drawn)	4	-23	91	7	12	·	·
COCCCNC(=O)NC(=O)c1ccccc1	76*	17	102	1	5	·	·	GRK2 confirm 2=19;FAM quench CP2=101
Cc1ccc2nc(-c3ccc(NC(=S)NC(=O)C(C)C)cc3)sc2c1	0	22	120	-4	27	·	·
Cc1ccc(S(=O)(=O)N2CCOCC2)cc1C(=O)N(Cc1nnc(-c2ccccc2Cl)o1)C1CC1	44*	12	·	25	-2	·	·	GRK2 confirm 2=-2;FAM quench CP2=100
CCc1ccc(NC(=S)NC(=O)CC(C)C)cc1	69*	15	87	4	-26	0	102
CCOC(=O)C(C)N1C(=O)S/C(=C\c2ccc(-c3ccccc3C(=O)O)o2)C1=O (stereo not drawn)	84*	4	102	-6	-12	71*	103	Aptamer quench 1=-278
CCCOC(=O)CCCN1C(=O)/C(=C2\SC(=S)N(CCCC(=O)OCCC)C2=O)SC1=S	60*	-3	92	8	19	36	100
CCCNC(=O)C(Cc1ccccc1F)NC(=O)c1ccccn1 (stereo not drawn)	86*	0	103	-5	9	1	96	GRK2 confirm 2=3;FAM quench CP2=100
COC(=O)c1ccsc1NC(=O)CCS(=O)(=O)c1ccc(Cl)cc1	1	-7	102	0	-4	·	·	GRK2 confirm 2=-38;FAM quench CP2=101
O=C(NC1CCCc2ccccc21)c1cccc(S(=O)(=O)N2CCN(c3ccccc3)CC2)c1 (stereo not drawn)	2	19	·	-5	8	1	128
O=C(/C=C/c1ccco1)OCC(=O)N1CCCCC1	76*	0	89	-14	1	48*	93	Aptamer quench 1=-2.7
O=C(CSc1nc2ccccc2[nH]1)Nc1nc(-c2cccc(Br)c2)cs1	75*	-13	·	-55	4	·	·	GRK2 confirm 2=-10;FAM quench CP2=100
O=C1/C(=C\c2ccco2)SC(=S)N1C1CCCCC1	5	-6	·	-5	12	·	·
COCCCNC(=O)c1cccc(C(=O)NCCCOC)c1	2	5	97	8	-7	·	·
COc1ccc(/C=C2\CCn3c2nc2cc(C(=O)O)ccc2c3=O)cc1	41*	-1	99	4	-31	·	·	GRK2 confirm 2=0;FAM quench CP2=99
Cc1cc(NC(=O)Cn2c(=O)oc3ccc(Cl)cc32)no1	0	7	99	-3	41	·	·
CCc1ccccc1NC(=O)CCS(=O)(=O)c1ccc2c(c1)CCCN2C(C)=O	61*	5	99	12	-6	1	100	GRK2 confirm 2=17;FAM quench CP2=100
O=C(C1CC(=O)N(c2ccc(Cl)cc2)C1)N1CCOCC1 (stereo not drawn)	3	-2	101	10	3	·	·
c1ccc2cc(OCCOCCOc3ccc4ccccc4c3)ccc2c1	55*	5	98	-87	2	-4	101
COc1ccccc1S(=O)(=O)Cc1ccc(C(=O)NC(C)c2ccc3c(c2)OCCO3)o1 (stereo not drawn)	2	-8	98	3	1	1	99
Cn1c(=O)[nH]c(=O)c2c1nc(SCCN1CCOCC1)n2Cc1ccccc1	89*	14	100	0	2	-2	104
CC(C)N(CCn1c(SCC(=O)Nc2cccnc2Cl)nc2ccccc2c1=O)C(C)C	42*	36	100	-16	0	·	·	GRK2 confirm 2=-9;FAM quench CP2=99
SMILES	GRK2 aptamer HTS	VLA-4 inh	DSG3 Ab inh	PREPL inhibitor	GASC-1 inh	GRK2 inh confirm	Aptamer quench SP	others
O=C(c1ccc2c(c1)OCO2)N1CCN(c2ccccc2)CC1	8	-4	·	15	-2	·	·
COc1ccc(NC(=O)CCN2C(=O)NC3(CCCC3)C2=O)cc1Cl	1	7	·	2	-7	·	·
CCCN(C(=O)c1ccc(N2CCCC2=O)cc1)c1c(N)n(Cc2ccccc2)c(=O)[nH]c1=O	4	0	104	5	-8	-8	101
COc1ccc(C(=O)NCc2ccc3c(c2)cc(C)n3C)cc1	1	-5	98	15	22	·	·
Cc1cc2cc(CNC(=O)Nc3ccc(Cl)c(Cl)c3)ccc2n1C	0	0	94	21	-6	-3	94
COc1ccc(-n2c(C)cc(C(=O)CSc3nnc(-c4ccoc4C)n3C)c2C)cc1	91*	6	98	18	-9	2	100
O=C(CSc1nc2cc(Cl)ccc2o1)Nc1ccc(N2CCOCC2)cc1	0	2	96	11	0	·	·
CCN1/C(=C/C=C/c2sc3ccccc3[n+]2CC)Sc2ccccc21	100*	·	-10*	i	-26	101*	94	Aptamer quench 1=-1.3
CC(CC(=O)Nc1ccc(Br)cc1F)S(=O)(=O)c1ccc2c(c1)NC(=O)CO2 (stereo not drawn)	0	0	·	-1	-3	·	·	GRK2 confirm 2=-8;FAM quench CP2=102
COc1ccc(CCNC(=S)Nc2ccc(OC)cc2)cc1	52*	3	99	3	-13	-8	96
CC(NC(=O)c1ccc(C(C)(C)C)cc1)C(c1cccs1)N1CCOCC1 (stereo not drawn)	53*	5	·	1	6	·	·	GRK2 confirm 2=5;FAM quench CP2=102
CN(CCO)c1ccc(C=NNc2ccc([N+](=O)[O-])cc2S(=O)(=O)Nc2ccccc2C(=O)O)cc1	35	-23	·	11	14	11	101
COC(=O)[C@H](Cc1ccccc1)NC(=O)N1CCN(c2ccc(F)cc2)CC1	0	-1	88	-10	-3	-1	99
COc1cc(/C=C(/C#N)C(=O)Nc2ccccc2)ccc1OCc1ccc(C(=O)O)cc1	2	42	84	-4	8	·	·
CC1(C)CC(=O)C=C(c2ccc(F)cc2OCc2ccccc2)C1	3	0	102	4	-1	·	·
CCSCc1nnc(SCC(=O)Nc2ccc(OC)cc2)n1C	3	-4	110	6	5	·	·

Screens: PubChem, several laboratories
